Measurements reported in PubChem BioAssay AID1477 (National Center for Advancing Translational Sciences (NCATS), 2009).
Hit rate of the full screen: of about 230,000 compounds, fewer than 10 were called active. Not shown: some 3% with an inconclusive outcome. Calls come from the whole dose curve; as a rule, active = well fitted curve in the direction sought with a large enough effect; inconclusive = small, poorly fitted or top-dose-only effect, or effect the other way, or another doubt; inactive = no such curve, though single readings can be large or run the other way. A selection follows.

Each compound was assayed against Runt-related transcription factor 1 (Homo sapiens) + Core-binding factor subunit beta (Homo sapiens) (UniProt Q01196+Q13951) (assay: qHTS Assay for Compounds Blocking the Interaction Between CBF-beta and RUNX1 for the Treatment of Acute Myeloid Leukemia). Settings: AlphaScreen CBFb-His/RUNX1-biotin binding, biochemical; series mostly up to 59.8 µM; activity, negative = inhibition: at the top concentration.
Source text: NIH Chemical Genomics Center [NCGC]
NIH Molecular Libraries Probe Production centers Network [MLPCN]
Assay Submitter (PI): Paul Liu
Core Binding Factor (CBF) abnormalities are associated with 20-25% of all acute myeloid leukemias (AML), of which 5-10% are further sub classified as acute myelomonocytic leukemia with eosinophilia, also known as M4Eo in the FAB classification scheme. This subtype of leukemia is usually associated with chromosome 16 inversion (p13:q22). Chromosome 16 inversion results in formation of the fusion oncogene CBFB-MYH11, which encodes the fusion protein CBF-beta-SMMHC.
It has been hypothesized that the interference of CBF-beta and RUNX1 binding could have therapeutic implications for patients with CBF mediated leukemias. We developed a CBF-beta and RUNX1 binding assay in AlphaScreenTM format and optimized it for high throughput screening to search for inhibitors. The goal of this project is to screen MLPCN's compound collection (MLSMR) for identifying the inhibitors of the interaction between CBF-beta and RUNX1 proteins as research probes. If these probes work well in the animal models, the ultimate goal of this project is to development a new drug treatment for this disease.
This assay can not be used to assess how apparent inhibitors interfere with protein binding, and whether inhibitors specifically bind to either protein. Disruption of this protein-protein interaction, through any mechanism, is the intended target activity.
NCGC Assay Protocol Summary:
Step, Parameter, Description
(1) Reagent, 3 uL CBFb-His/RUNX1-biotin mix incubated together for 20 minutes at room temperature (30 nM each)
(2) Compound or control, 23 nL compound stock solution
(3) Incubation, 15 minutes at Room temperature
(4) Reagent, 1 uL 50 ng each of beads (Nickel beads and streptavidin beads)
(5) Incubation, 90 minutes at Room temperature
(6) Detection, Excitation=365 nm Emission=440 nm, Envision reader in AlphaScreenTM mode
Keywords: MLSMR, MLPCN, NIH Roadmap, qHTS, NCGC, Core binding factor, CBF, CBF-beta, Acute myeloid leukemia
Note: % of control where 0% means no effect.

Chain of Runt-related transcription factor 1 (Homo sapiens) + Core-binding factor subunit beta (Homo sapiens) (Q01196 whole entry, looked up): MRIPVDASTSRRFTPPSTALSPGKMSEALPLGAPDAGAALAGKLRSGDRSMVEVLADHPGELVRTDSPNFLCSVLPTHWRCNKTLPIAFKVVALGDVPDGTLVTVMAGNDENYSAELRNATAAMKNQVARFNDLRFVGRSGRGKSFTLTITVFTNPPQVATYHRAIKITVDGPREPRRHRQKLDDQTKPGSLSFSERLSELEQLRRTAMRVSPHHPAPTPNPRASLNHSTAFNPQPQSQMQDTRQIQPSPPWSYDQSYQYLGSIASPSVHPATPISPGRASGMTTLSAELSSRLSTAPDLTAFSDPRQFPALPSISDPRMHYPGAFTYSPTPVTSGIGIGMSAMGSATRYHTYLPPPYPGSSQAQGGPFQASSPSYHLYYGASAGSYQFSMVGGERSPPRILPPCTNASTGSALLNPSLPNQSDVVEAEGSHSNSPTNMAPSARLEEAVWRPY
Chain of Runt-related transcription factor 1 (Homo sapiens) + Core-binding factor subunit beta (Homo sapiens) (Q13951 whole entry, looked up): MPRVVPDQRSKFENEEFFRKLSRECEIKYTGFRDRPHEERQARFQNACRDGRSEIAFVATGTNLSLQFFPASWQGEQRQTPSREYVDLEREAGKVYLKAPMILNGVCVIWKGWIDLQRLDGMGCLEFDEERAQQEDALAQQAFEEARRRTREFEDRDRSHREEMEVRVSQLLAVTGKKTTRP

activity, negative = inhibition, inactive:
O=C(c1ccccc1)c1cc(-c2ccccn2)c(N2CCOCC2)s1 14.4%
CC1CN(c2nc(Nc3ccccc3)nc(N)c2[N+](=O)[O-])CC(C)O1 (stereo not drawn) -9.51%
OCCC#Cc1ccc(CN2CCN(Cc3ccsc3)C(CCO)C2)cc1 (stereo not drawn) -9.41%
O=C(O)c1ccc(/C=C2/SC(=S)N(c3cccc(C(F)(F)F)c3)C2=O)cc1 7.05%
COc1ccc2nc(NC(=O)NC3CCCCC3)sc2c1 -3.84%
COc1ccc(Br)cc1C1C2C=CCC(C)C2C(=O)N1Cc1ccccc1 (stereo not drawn) 5.58%
COc1cc(C(=O)NCc2nnc(SCC(=O)Nc3nc4ccc(C)cc4s3)o2)cc(OC)c1OC -20.9%
COCc1cc(=O)[nH]c(-c2ccc(C(F)(F)F)cc2)n1 2.05%
COc1ccc(N2C(=O)/C(=C\c3ccco3)N=C2SCC(N)=O)cc1Cl -24%
COc1ccc(Cl)cc1NC(=O)NC(C)C(C)(C)C (stereo not drawn) 14.5%
CC(C)=CCC[C@]1(C)[C@@H](CC=C(C)C)C[C@@]2(CC=C(C)C)C(=O)[C@]1(C(=O)C(C)C)C(=O)C(CC=C(C)C)=C2O -1.66%
COc1ccc(/C=C/C(=O)Nc2ccc(C)cc2)cc1S(=O)(=O)N1CCOCC1 1.34%
Cc1ccc(CNC(=O)C2(C(F)(F)F)C/C(=C\CCO)CCCO2)o1 (stereo not drawn) 0.93%
C[C@H]1CCC[C@@]2(C)CCCC[C@]12O -0.847%
Oc1ccc(-c2c(-c3ccccc3)nn3c(C(F)(F)F)cc(C(F)(F)F)nc23)cc1 -29%
COc1ccc2oc(-c3cccc(NC(=O)CSc4ccc(Cl)cc4)c3)nc2c1 2.53%
CC[C@H](C)[C@@H](NC(=O)O[C@@H]1C(=O)c2cc(OC)ccc2O[C@H]1c1cccc(OC)c1)C(=O)OC 7.03%
COc1ccc(C2/C=C\CN(C(=O)c3ccc(C)cc3)C(Cc3ccccc3)C(=O)N2Cc2ccc(F)cc2)cc1 (stereo not drawn) -2%
H-EHIPA-OH 4.57%
COC(=O)C(CC(C)C)NS(=O)(=O)c1cc(Br)ccc1Br (stereo not drawn) 8.93%
Cc1ccc(C(=O)N/N=C\c2cc(Br)c(Br)o2)cn1 -16.1%
COc1ccc(C2/C=C\CN(CC(C)C)CC(=O)N2Cc2ccc(F)cc2)cc1 (stereo not drawn)
COc1ccc(C(=O)CSc2nnc(NC(=O)C3CC(=O)N(c4cccc(OC)c4)C3)s2)cc1 (stereo not drawn) 5.76%
COc1ccc(/C=N/NC(=O)Cn2cc(C(F)(F)F)ccc2=O)cc1 8.56%
COC(=O)c1c(NC(=O)CN(c2ccc(C)c(C)c2)S(C)(=O)=O)sc2c1CCCC2 -8.59%
COc1ccc(C(CCN2CCOCC2)c2c(OC)cc(OC)c3c2OC(=O)CC3c2ccc(OC)cc2)cc1 (stereo not drawn) -15.9%
COC(=O)c1nc2n(n1)C(c1ccc([N+](=O)[O-])cc1)C(C(=O)Nc1ccc(Cl)cc1)=C(C)N2 (stereo not drawn) -5.95%
O=C(COC(=O)c1ccc(S(=O)(=O)Nc2ccccc2)cc1)NCC1CCCO1 (stereo not drawn) 10.7%
C=C1CCN(Cc2ccc(OC)cc2)S(=O)(=O)c2ccccc21 13.9%
CC(C)C(NS(=O)(=O)c1ccc(-c2ccc(Br)cc2)cc1)C(=O)O (stereo not drawn) 9.65%
CCCC(O)(CCC)C(=O)NN(C(=O)CCl)c1cccc(C)c1 -3.73%
COc1ccc(C(=O)Nc2ccc(-n3nncc3C(C)(C)C)cc2)cc1 -0.753%
C=CCOC(=O)C(=C)C 2.23%
NCCCCC(N)C(=O)O (stereo not drawn) 4.1%
O=C(Cn1c(COc2ccccc2)nc2ccccc21)Nc1cc(Cl)c(Cl)cc1Cl -4.59%
C/C(=N\NC(=O)CNC(=O)C(c1ccccc1)c1ccccc1)c1ccc(C)cc1 -2.24%
COc1ccc(C(=O)NC2CCN(C(=S)NCCc3ccccc3)CC2)cc1 2.59%
O=C(Nc1cc(C(F)(F)F)ccc1Cl)c1cc2nc3c(c(C(F)(F)F)n2n1)CCCC3 3.04%
Cc1cc(OCCCCOc2ccc(C#N)cc2)ccc1[N+](=O)[O-] 15.6%
Cc1cc2c(cc1C)N(Cc1ccccc1)C1=NCCCN12 -4.11%
CCCc1cc(=O)[nH]c(SCC(=O)N2CCN(S(=O)(=O)c3ccc(C)cc3C)CC2)n1 14.9%
CCOC(=O)c1nn(-c2cccc(C)c2)cc1C(=O)c1ccccc1 -7.37%
COc1ccc(-c2nc3c(c4c2C[C@H](c2ccccc2)OC4)CN(C(=O)c2ccco2)CC3)c(C)c1 5.84% [at 13.1 µM]
COc1ccc(-c2ccc(OC(=O)NC3CCS(=O)(=O)C3)cc2)cc1 (stereo not drawn) 4.1%
COc1ccccc1/C=C/CN1CCC(CO)(Cc2ccccc2)CC1 3.97%
CC(=O)c1c(O)cc2n(c1=O)-c1ccc(Cl)cc1C2(C)C 1.82%
C/C(=C\c1ccccc1)C1NC(=O)c2c(sc3c2CCCC3)N1 (stereo not drawn) -0.931%
Cc1ccc(-n2cc(CN(C)Cc3nccn3C)c(-c3cccc(C)c3)n2)cc1 -15.4%
CC(/C=C/c1ccco1)=N/NC(=O)C1COc2ccccc2O1 (stereo not drawn) -3.74%
CCOc1cccc2c1OC1(CCCCC1)N1N=C(c3cccnc3)CC21 (stereo not drawn) 3.17%
OCCNCCOc1ccc(Cl)c(Cl)c1 -1.31%
Cc1c(CCO)c(=O)[nH]n1C(=O)c1c(F)cccc1F 0.745%
O=C1C[C@@H](c2ccc3ccccc3c2)N1S(=O)(=O)c1ccccc1[N+](=O)[O-] 9.98%
CCOC(=O)Cn1c(=O)sc2cccc(Cl)c21 5.32%
O=C(CC1C(=O)NCCN1Cc1ccc(-c2ccccc2)cc1)NCC1CCOCC1 (stereo not drawn) 1.5%
CCO[C@H]1OC(C(=O)Nc2ccccc2)=C[C@@H](C2CC2)[C@@H]1CCCO 11.9%
Cc1ccc2nc(-c3cccnc3)c(NC3CCCC3)n2c1 -13.5%
CCCCC/C=C\C/C=C\C/C=C\CCCCCCC(N)=O -2.43%
Cc1ccc(C2=NN(C(=O)COc3ncnc4ccccc34)C(c3ccco3)C2)cc1 (stereo not drawn) 9.21%
O=C(Cc1ccc(S(=O)(=O)N2CCCC2)s1)NC1CCCCCC1 -11%
O=C(Nc1ccc(-c2csc(Nc3cccc(C(F)(F)F)c3)n2)cc1)c1cccc(C(F)(F)F)c1 19.3%
CC[C@H](C)[C@H](NC(=O)[C@H](Cc1ccc(O)cc1)NC(=O)[C@@H](NC(=O)[C@H](CCCN=C(N)N)NC(=O)[C@@H](N)CC(=O)O)C(C)C)C(=O)N[C@@H](Cc1cnc[nH]1)C(=O)N1CCC[C@H]1C(=O)N[C@@H](Cc1ccccc1)C(=O)O 26.2%
COc1ccc(CCn2c(NN=C3CCCC3)nc3c2c(=O)[nH]c(=O)n3C)cc1 -24.2%
